Reference: PubChem BioAssay (NCI)
About 79,000 compounds went through this panel and 15% of them were active in at least one assay; those are over-represented in the sample as a whole. A number with no mark means an inactive call. Activity calls are given as the source filed them. Rule as the data show it: active = growth inhibition above about 70%; inactive = the rest.

Assay: NCI Yeast Anticancer Drug Screen. Data for the wt1 strain (AID 149);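 also: 0% = growth of vehicle-treated wt1 cultures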
Conditions: S. cerevisiae wt1 strain (SPY 50644) growth inhibition; at 11.0 µM; hits give high values
Procedure, shortened: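 Growth inhibition read against vehicle controls after compound exposure of the wt1 yeast strain.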

| SMILES | growth inhibition |
| --- | --- |
| CCC/C(Cl)=N\OC(=O)Nc1cccc(C(F)(F)F)c1 | 0% |
| [O-][n+]1c2ccc(O)cc2nc2ccc(Cl)cc21 | 23% |
| Clc1ccccc1C1OC1c1ccccc1Cl (centres undefined) | -61% |
| c1ccc2c(c1)c1ncccc1c1nccnc21 | 11% |
| CC(=O)Nc1ccc2c(c1)C(=Nc1ccc(C(=O)O)cc1)c1ccccc1-2 | 5% |
| COc1ccc(OC)c2cc3ccccc3cc12 | -12% |
| COc1cc(C2c3cc4c(cc3OC(NNc3ccccc3)C2C)OCO4)cc(OC)c1OC (centres undefined) | 19% |
| O=C1c2cc([N+](=O)[O-])ccc2-c2cccc(F)c21 | 8% |
| CCCCCCCCCCCC(=O)N(C)C | -14% |
| CCCCCCCCCCCC1=C(O)C(=O)C=C(O)C1=O | 64% |
| Cc1ccc(CSC(N)=Nc2ccccc2)cc1C | 0% |
| CCCCCCCCCCC1CCC(=O)O1 (centres undefined) | -2% |
| O=[N+]([O-])c1cc(CCl)ccc1CCl | 30% |
| Nc1ccc2c(c1)C(=O)c1cccc(N)c1C2=O | 24% |
| CCCCCCCCCCNC(=O)OCC | -4% |
| CC1=C(C)Cc2c(O)ccc(O)c2C1 | -3% |
| COc1ccc2c(c1)C(=O)c1ccccc1C2 | 5% |
| CCC(=O)OCCn1c2nc(=O)[nH]c(=O)c-2nc2cc(C)c(C)cc21 | 4% |
| O=C(OCCN1CCCCCC1)C(c1ccsc1)C1CCCCC1 (centres undefined) | 16% |
| Oc1c(Br)cc(Br)cc1C1CCCCC1 | -6% |

| SMILES | growth inhibition |
| --- | --- |
| CC1(C)[C@@H]2CC[C@]1(C)[C@H](OC(=O)CSC#N)C2 | 14% |
| S=C(N/N=C(/c1ccccc1)c1ccccn1)N1CCCCCC1 | 4% |
| Cc1ccc2[nH]c3c(C)c4cc[n+](C)cc4c(C)c3c2c1 | -10% |
| CNC(=O)OCc1c(COC(=O)NC)c(-c2ccc(-c3ccccc3)cc2)n(C)c1C | -12% |
| COc1ccccc1/C=C1\Sc2scc(-c3cccc([N+](=O)[O-])c3)[n+]2C1=O | 99% (active) |
| O=[N+]([O-])c1ccc2c(c1)C(N1CCN(CCO)CC1)Cc1ccc(F)cc1S2 (centres undefined) | -3% |
| Cc1ccc(CCC2=CCCc3c2ccc2ccccc32)cc1 | -5% |
| O=[N+]([O-])c1cccc2nccc(NCCCO)c12 | 5% |
| Cc1ccc(-n2cc(-c3ccc(Cl)cc3)c(C#N)c2N)cc1 | 1% |
| Cc1ccc(S/N=C\c2ccccc2O)cc1 | 0% |
| O=C(O)C1OC1(c1cccc(Cl)c1)c1ccccc1Cl (centres undefined) | -15% |
| NC(=S)N/N=C\c1nccc2ccccc12 | 16% |
| Clc1cccc(C(Nc2nncs2)Nc2nncs2)c1Cl | 0% |
| O=C(OCC=C1CCCC1)c1cc([N+](=O)[O-])cc([N+](=O)[O-])c1 | 10% |
| O=C(Nc1ccccc1)C(=O)C(C(=O)c1ccccc1)C(c1ccccc1)c1ccccc1 (centres undefined) | 4% |
| N#CN1C2CCC1CC(=O)C2 | -46% |
| COc1ccccc1C(=O)OCC1CCCN2CCCCC12 (centres undefined) | 7% |
| CCNc1nnc(CSc2nc(-c3ccccc3)c(-c3ccccc3)[nH]2)s1 | -19% |
| O=C1c2ccccc2-c2n[nH]c3cccc1c23 | -12% |
